The record followed here is ChEMBL document CHEMBL1157539, “Thousands of chemical starting points for antimalarial lead identification” (Nature, 2010).

The Inhibition is the change of the read-out against control, counted positive when it falls. A lower Inhibition goes with a response near the control.

What all share (type): functional
Assay [1] relates to Plasmodium falciparum. Description: GSK_TCMDC: Inhibition of Plasmodium falciparum 3D7 in whole red blood cells, using parasite LDH activity as an index of growth. Test compounds present at 2uM.
Assay [2] concerns Plasmodium falciparum. Description: GSK_TCMDC: Inhibition of Plasmodium falciparum Dd2 in whole red blood cells, using parasite LDH activity as an index of growth. Test compounds present at 2uM.
Assay [3] relates to HepG2. Description: GSK_TCMDC: Percent inhibition of human HepG2 cell line. Test compounds present at 10uM.

On to `CN1CCCN(Cc2cccc(-c3ccc(CNC(=O)c4cccc(Cl)c4)c(F)c3)c2)CC1.O=C(O)C(F)(F)F`, for which the Inhibition is on record as 96% in assay [1], 38% in assay [2] and 56% in assay [3].

On to `Cc1cccc(C)c1N1CCN(C2CCC(NC(=O)c3cc4ccccc4[nH]3)CC2)CC1` (stereo not given), for which the Inhibition in assay [1] was determined as 100%; in assay [2], 64%; in assay [3], 31%.

On to `Cc1cc(NC(=O)NCCN2CCC(NC(=O)c3cccc(Br)c3)C2)c2ccccc2n1.O=C(O)C(F)(F)F` (stereo not given), for which the Inhibition in assay [1] came out at 100%; in assay [2], 60%; in assay [3] it was 0%.

In the case of `CCCCn1c(C(C)Oc2ccc(Cl)cc2Cl)nc2cc(S(N)(=O)=O)ccc21` (stereo not given), the figures for the Inhibition in assay [1], in assay [2] and in assay [3] were 94%, 45% and 24%, respectively.

Consider `Nc1ncc(-c2ccsc2)c2ccc(-c3cc(NCc4ccccc4)ncn3)cc12`, for which the Inhibition in assay [1] is listed as 100%; in assay [2], 86%; in assay [3], 0%.

In the case of `CCOC(=O)c1ccc(Nc2cc(Nc3ccc(C(=O)OCC)cc3)nc(C)n2)cc1`, the Inhibition in assay [1] was 99%; in assay [2], 33%; in assay [3], 4%.

On to `O=C(/C=C/c1ccc(Cl)c(Cl)c1)NCCCCCN1CCC(c2c[nH]c3c(-c4ccccc4)cccc23)CC1`, for which the Inhibition in assay [1] is recorded as 99%; in assay [2], 40%; in assay [3], 74%.

Regarding `O=C(NC1CCCCC1)N(Cc1cccc(-c2ccc(CNCCc3ccccc3)cc2)c1)C1CCN(Cc2ccccc2)CC1.O=C(O)C(F)(F)F`, the figures for the Inhibition in assay [1], in assay [2] and in assay [3] were 93%, 93% and 61%, respectively.

For `Cc1ccc(C(NC(=O)c2ccccc2)c2ccc3cccnc3c2O)cc1` (stereo not given), the Inhibition in assay [1] is recorded as 92%; in assay [2], 72%; in assay [3], 53%.

Take `CCNc1cc(C(=O)N[C@@H](Cc2ccco2)[C@H](O)CNC2CCCCC2)cc(N2CCCCS2(=O)=O)c1.Cl`: the Inhibition in assay [1] was 91%; in assay [2], 57%; in assay [3], 14%.

Take `CN(CCCCNC(=O)c1ccc(-c2ccccc2)cc1)C1CCc2c(O)cccc2C1.O=C(O)C(=O)O` (stereo not given): the Inhibition came to 100% in assay [1], 21% in assay [2] and 24% in assay [3].

Consider `COc1nc2c(CCN3CC[C@H](NCc4cc(C#N)c5c(c4)CCO5)[C@H](O)C3)ccnc2cc1F`, for which the Inhibition is reported as 99% in assay [1], 71% in assay [2] and 31% in assay [3].

On to `CN1CCCC(CN2CCN(Cc3ccc(-c4ccc(-c5nc6ccccc6[nH]5)cc4)cc3)CC2)C1.O=C(O)C(F)(F)F` (stereo not given), for which the Inhibition in assay [1] amounted to 100%; in assay [2], 100%; in assay [3], 69%.

Consider `O=C(CCc1cccnc1)Nc1ccc(-c2cccc(-c3nc4cc(F)ccc4[nH]3)c2)cc1`, for which the values for the Inhibition in assay [1], in assay [2] and in assay [3] were 86%, 9% and 67%, respectively.

Consider `COc1ccc2nccc([C@@H](O)CN3CCC(NC(=O)[C@@H]4Cc5ccccc5CN4C(=O)OC(C)(C)C)CC3)c2c1`, for which the Inhibition is 92% in assay [1], 61% in assay [2] and 15% in assay [3].

Consider `O=c1cc(NCCCNCc2cc(C(F)(F)F)ccc2Cl)[nH]c2ccccc12`, for which the Inhibition in assay [1] turned out to be 90%; in assay [2] it was 20%; in assay [3], 25%.

`O=C(/C=C/c1ccc(Cl)c(Cl)c1)NCCCCCN1CCC(NC(=O)Nc2ccc(Cl)cc2F)CC1`: the results for the Inhibition in assay [1], in assay [2] and in assay [3] were 100%, 40% and 100%, respectively.

As to `Nc1nc(N)c2c(Cl)c(N3CCOCC3)ccc2n1`, the Inhibition came out at 96% in assay [1], 3% in assay [2] and 65% in assay [3].

Turning to `O=C(/C=C/c1ccc([N+](=O)[O-])cc1)N1CCC(CCN2CCC(c3c[nH]c4ccccc34)CC2)CC1`, the Inhibition is on record as 100% in assay [1], 48% in assay [2] and 60% in assay [3].

`CC(C)c1cn2c3c(cc(C(=O)N[C@@H](Cc4ccccc4)[C@H](O)CNC4CCOCC4)cc13)N(C)S(=O)(=O)CC2.O=CO`: the figures for the Inhibition in assay [1], in assay [2] and in assay [3] were 98%, 99% and 9%, respectively.

With `COc1ccc(C2C(C(=O)Nc3cc(C)ccc3OC)c3ccccc3C(=O)N2C)cc1` (stereo not given), the Inhibition came to 86% in assay [1], 3% in assay [2] and 3% in assay [3].

For the compound `O=C(NCC(CCN1CCC(c2c[nH]c3ccccc23)CC1)c1ccccc1)Nc1ccc(Cl)c(Cl)c1` (stereo not given), the Inhibition was determined as 100% in assay [1], 53% in assay [2] and 46% in assay [3].

Regarding `COc1ccc(Nc2nc(C)cc(NCc3ccc(-c4c(C)noc4C)cc3)n2)cc1`, the Inhibition stood at 99% in assay [1], 50% in assay [2] and 48% in assay [3].

Consider `O=C(Cc1ccc[n+]([O-])c1)Nc1cccc(-c2cccc(-c3nc4cc(F)ccc4[nH]3)c2)c1`, for which the Inhibition in assay [1] stood at 92%; in assay [2] it was 98%; in assay [3] it was 28%.

As to `O=C(O)C(F)(F)F.c1cc(CNC2CCN(CC3CCCCC3)CC2)cc(-n2ccnc2)c1`, the figures for the Inhibition in assay [1], in assay [2] and in assay [3] were 100%, 97% and 3%, respectively.

As to `O=C(Nc1ccc(F)cc1)N1CCCN(c2ccnc3cc(Cl)ccc23)CC1.O=C(O)C(F)(F)F`, the Inhibition in assay [1] came to 97%; in assay [2], 16%; in assay [3], 7%.

Regarding `CC(C)CCNC(=N)Nc1ccc(OCCCCCOc2ccc(NC(=N)NCCC(C)C)cc2)cc1`, the Inhibition in assay [1] is given as 85%; in assay [2] it was 67%; in assay [3] it was 14%.

In the case of `Cc1nc2ccccn2c1C1(O)C(=O)Nc2c(Cl)cc(Cl)cc21` (stereo not given), the Inhibition in assay [1] stood at 95%; in assay [2], 62%; in assay [3] it was 0%.

As to `COc1ccc(C23Oc4cc(OC)cc(OC)c4C2(O)C2(CC3c3ccccc3)SCCCS2)cc1` (stereo not given), the figures for the Inhibition in assay [1], in assay [2] and in assay [3] were 96%, 97% and 39%, respectively.

As to `CN1CCN(c2cccc(-c3nnc(-c4ccc(OCC(=O)NCc5cccc(C(F)(F)F)c5)c([N+](=O)[O-])c4)o3)c2)CC1`, the figures for the Inhibition in assay [1], in assay [2] and in assay [3] were 90%, 72% and 25%, respectively.
